Our source for the Potency values is PubChem BioAssay (Tox21).

Inconclusive results are not listed. Where a call stands in place of a potency, no number is given. Calls of active or inactive are those of the source. Calls follow the shape of the full dose curve.

The first assay deals with Acetylcholinesterase (Homo sapiens) (UniProt P22303). In words: Acetylcholinesterase (AChE) small molecule antagonists: fluorescence cell-based qHTS assay (AID 1347398). Also: nearly all actives have a fitted effect of over 50% in size. Particulars: SH-SY5Y cells; Potency: AChE activity; outcome: AChE activity; series mostly up to 115 µM. The method in brief: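 Human SH-SY5Y cells were plated overnight at 37 C, exposed to compound for 30 min at 37 C, 5% CO2, then given acetylthiocholine plus Thiolite Green for 40 min at room temperature; thiocholine fluorescence (Ex/Em 490/520 nm) reports endogenous AChE activity.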
Acetylcholinesterase (Homo sapiens), sequence (P22303 whole entry, looked up): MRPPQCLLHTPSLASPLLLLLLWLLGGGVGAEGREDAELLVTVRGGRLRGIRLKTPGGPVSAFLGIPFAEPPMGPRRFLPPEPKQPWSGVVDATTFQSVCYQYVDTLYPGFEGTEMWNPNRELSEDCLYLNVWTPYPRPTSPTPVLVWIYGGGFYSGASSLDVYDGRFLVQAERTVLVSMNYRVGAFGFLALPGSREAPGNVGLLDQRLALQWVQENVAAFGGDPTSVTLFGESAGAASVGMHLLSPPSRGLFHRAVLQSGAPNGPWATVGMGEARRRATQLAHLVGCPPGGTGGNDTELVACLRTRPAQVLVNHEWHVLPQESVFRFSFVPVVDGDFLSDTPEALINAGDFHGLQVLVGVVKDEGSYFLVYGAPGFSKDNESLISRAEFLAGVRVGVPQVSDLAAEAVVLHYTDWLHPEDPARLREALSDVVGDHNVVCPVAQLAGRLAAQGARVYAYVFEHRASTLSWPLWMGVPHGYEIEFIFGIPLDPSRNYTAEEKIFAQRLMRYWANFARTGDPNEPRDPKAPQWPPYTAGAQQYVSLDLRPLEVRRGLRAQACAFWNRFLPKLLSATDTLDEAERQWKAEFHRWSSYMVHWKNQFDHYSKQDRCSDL
Consider `COC(=O)OC`, for which the Potency result is “inactive”.
Still for that read-out and setting: next, `O=C(Cl)c1ccccc1[N+](=O)[O-]`: “inactive”; `CCc1ncc(C)[nH]1`: “inactive”; `COC(=O)CCC(=O)OC`: “inactive”.
The same measure, in the same setting: next, `Cc1ccc(S(=O)(=O)Oc2ccc(N=Nc3ccc(-c4ccc(N=Nc5c(O)ccc6cc(S(=O)(=O)O)cc(S(=O)(=O)O)c56)c(C)c4)cc3C)cc2)cc1`: “inactive”; `COc1cc(C=O)ccc1OC(=O)C(C)C`: “inactive”; `CCC(=O)OC(C)c1ccccc1` (centres undefined): “inactive”.
The same measure, in the same setting: to `C[Si]1(C)N[Si](C)(C)N[Si](C)(C)N1` belongs “inactive”.
Regarding `Cc1cnc(NC(=O)C2=C(O)c3ccccc3S(=O)(=O)N2C)s1`, the Potency result is “inactive”.
On the same count and under the same terms, next, `c1cnc(N2CCN(Cc3ccc4c(c3)OCO4)CC2)nc1`: “inactive”; `CCC(C)N` (centres undefined): “inactive”; `COC(=O)c1c(Cl)c(Cl)c(C(=O)OC)c(Cl)c1Cl`: “inactive”.
Still for that read-out and setting: next, `C=C1C2CCC(C2)C1(C)C` (centres undefined): “inactive”.
On the same count and under the same terms, to `CCCCOc1cc(C(=O)NCCN(CC)CC)c2ccccc2n1` belongs “inactive”.
On to `C#CC(C)(CC)OC(=O)c1ccccc1C(=O)O` (centres undefined), for which the Potency result is “inactive”.
Same read-out and setting: next, `ONc1ccccc1`: “inactive”.
On the same count and under the same terms, to `N[C@@H](Cc1cc(I)c(Oc2cc(I)c(O)c(I)c2)c(I)c1)C(=O)O` belongs “inactive”; to `C=C(C)CNCC`, “inactive”.
The same measure, in the same setting: next, `C[C@@H]1C[C@H]2O[C@@]3(O[C@@H]2C(C)(C)O)[C@H](O)[C@@]2(C)[C@@H]4CC[C@H]5C(C)(C)[C@@H](O[C@@H]6OC[C@@H](O)[C@H](O)[C@H]6O)CC[C@@]56C[C@@]46CC[C@]2(C)[C@@H]13`: “inactive”.

For another assay the target is unchanged. In words: Acetylcholinesterase (AChE) small molecule antagonists: enzyme-based qHTS assay with human liver microsomes (AID 1347399). Also: nearly all actives have a fitted effect of over 60% in size. Particulars: Potency: qHTS inhibition; outcome: qHTS inhibition; series mostly up to 115 µM. In outline: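 Recombinant human AChE (50 mU/mL in the enzyme mix) and human liver microsomes (0.25 mg/mL final) were preincubated with compound and NADPH (0.25 mg/mL final) for 30 min at 37 C. Acetylthiocholine/DTNB was then added; thiocholine was read colorimetrically after 10 min at room temperature.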
Background: In qHTS, concentration-response curves come from the screen itself.
Consider `CCOC(=O)CC(CC(=O)OCC)(OC(C)=O)C(=O)OCC`, for which the Potency result was “inactive”.
On the same count and under the same terms, next, `O=C(O)C(=O)O`: “inactive”; `COC(=O)/C=C(\C)CCC=C(C)C`: “inactive”.
Same read-out and setting: next, `CNC(=O)CN(CCN(CCN(CC(=O)[O-])CC(=O)NC)CC(=O)[O-])CC(=O)[O-].O.[Gd+3]`: “inactive”; `CO[C@]1(NC(=O)CSC(F)F)C(=O)N2C(C(=O)O)=C(CSc3nnnn3CCO)CO[C@H]21`: “inactive”.
For `NS(=O)(=O)c1cc(C(=O)O)cc(N2CCCC2)c1Oc1ccccc1`, the Potency result was “inactive”.
As to `C[C@H]1[C@H]2CC[C@H]3[C@@H]4CC=C5C[C@@H](N(C)C)CC[C@]5(C)[C@H]4CC[C@]23CN1C`, the Potency entry is “inactive”.
With `CC[N+](CC)(CC(=O)Nc1c(C)cccc1C)Cc1ccccc1` (tested in a mixture with another compound), the Potency result was “inactive”.
`BrCc1cccc(Oc2ccccc2)c1`: the Potency result was “inactive”.
For `c1ccc(CNCCNCc2ccccc2)cc1`, the Potency result is “inactive”.
For the compound `O=C1CCCCCCCCCCCC(=O)OCCO1`, the Potency result was “inactive”.
Still for that read-out and setting: to `CC(=O)OCc1ccc2c(c1)OCO2` belongs “inactive”; to `CCCCCCC(C)(C)C(=O)O`, “inactive”.
As to `CCc1ccc(CC)cc1`, the Potency result is “inactive”.
Still for that read-out and setting: next, `CCOC(=O)C1=C(C)NC(C)=C(C(=O)OCC)C1c1ccccc1/C=C/C(=O)OC(C)(C)C`: “inactive”; `CCC(O)OC(O)CC` (centres undefined): “inactive”; `CCCCCCCC/C=C\CCCCCCCC(=O)OCCOC(=O)CCCCCCC/C=C\CCCCCCCC`: “inactive”.
Same read-out and setting: next, `C[Si](C)(C)Cl`: “inactive”.
Still for that read-out and setting: next, `COC(=O)N/N=C/c1c[n+]([O-])c2ccccc2[n+]1[O-]`: “inactive”; `CC/C=C/CCO`: “inactive”.
Turning to `NCCCCCCN`, the Potency result was “inactive”.
Same read-out and setting: to `COC(=O)OC` belongs “inactive”; to `O=C(Cl)c1ccccc1[N+](=O)[O-]`, “inactive”.
Take `CCc1ncc(C)[nH]1`: the Potency entry is “inactive”.
The same measure, in the same setting: to `COC(=O)CCC(=O)OC` belongs “inactive”; to `Cc1ccc(S(=O)(=O)Oc2ccc(N=Nc3ccc(-c4ccc(N=Nc5c(O)ccc6cc(S(=O)(=O)O)cc(S(=O)(=O)O)c56)c(C)c4)cc3C)cc2)cc1`, “inactive”; to `COc1cc(C=O)ccc1OC(=O)C(C)C`, “inactive”.
On the same count and under the same terms, next, `CCC(=O)OC(C)c1ccccc1` (centres undefined): “inactive”.
Consider `C[Si]1(C)N[Si](C)(C)N[Si](C)(C)N1`, for which the Potency result was “inactive”.
The same measure, in the same setting: next, `Cc1cnc(NC(=O)C2=C(O)c3ccccc3S(=O)(=O)N2C)s1`: “inactive”; `c1cnc(N2CCN(Cc3ccc4c(c3)OCO4)CC2)nc1`: “inactive”.
On to `CCC(C)N` (centres undefined), for which the Potency result was “inactive”.
Still for that read-out and setting: next, `COC(=O)c1c(Cl)c(Cl)c(C(=O)OC)c(Cl)c1Cl`: “inactive”.
On the same count and under the same terms, next, `C=C1C2CCC(C2)C1(C)C` (centres undefined): “inactive”; `CCCCOc1cc(C(=O)NCCN(CC)CC)c2ccccc2n1`: “inactive”.
Same read-out and setting: to `C#CC(C)(CC)OC(=O)c1ccccc1C(=O)O` (centres undefined) belongs “inactive”; to `ONc1ccccc1`, “inactive”.
Take `N[C@@H](Cc1cc(I)c(Oc2cc(I)c(O)c(I)c2)c(I)c1)C(=O)O`: the Potency result was “inactive”.
On the same count and under the same terms, to `C=C(C)CNCC` belongs “inactive”; to `C[C@@H]1C[C@H]2O[C@@]3(O[C@@H]2C(C)(C)O)[C@H](O)[C@@]2(C)[C@@H]4CC[C@H]5C(C)(C)[C@@H](O[C@@H]6OC[C@@H](O)[C@H](O)[C@H]6O)CC[C@@]56C[C@@]46CC[C@]2(C)[C@@H]13`, “inactive”.
